# KCNQ2 inh: rat KCNQ2 potassium channel inhibitors, primary screen, cell-based, CHO-K1, FluxOR thallium flux, B-score. Potassium voltage-gated channel subfamily KQT member 2 (Rattus norvegicus), O88943. 20 min; hits give low values. B-score at 10 µM. 1.1% of 310,000 active. AID 2156, 2009;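 active = fluorescence ratio B-score at most minus 3 library SDs, with starting brightness B-score within 2 library SDs, cut at about -5.5 in these data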
# KCNQ2 enhance: potentiators of rat KCNQ2 potassium channel | CHO-K1 KCNQ2, FluxOR thallium flux fluorescence; hits give high values | B-score at 10 µM | 0.54% of 310,000 active | AID 2239, 2010;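 active = fluorescence ratio B-score at least 3 SD of library B-scores, with initial fluorescence B-score within 3 of them, cut at about 5.3 in these data; same plate scores as AID 2156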;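 note: B-score of peak minus minimum over baseline fluorescence ratio after K+ and Tl+ stimulus; positive B-score means potentiation of KCNQ2 with more thallium influx and brighter signal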
# KCNQ2 block conf: rat KCNQ2 potassium channel inhibitors, confirmation, cell-based, thallium flux; shares compounds with KCNQ2 inh; KCNQ2-expressing cells, inhibition; hits give low values; activity change, negative = inhibition, % at 10 µM; 57% of 1,000 active; AID 493025, 2011;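 note: 0% = vehicle wells and values are ratio percent relative to vehicle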
# KCNQ1 spec: human KCNQ1 channel inhibition, counter-screen for KCNQ2 inhibitor project, cell-based, FluxOR thallium flux; shares compounds with KCNQ2 inh; KCNQ1-expressing cells, FluxOR thallium flux fluorescence; hits give low values; activity change, negative = inhibition, % at 10 µM; 15% of 1,000 active; AID 493026, 2011;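 active = activity change at least 3 SD of negative controls below their mean in both duplicate wells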;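 note: CHO cells stably transfected with KCNQ1 and depolarized by potassium stimulus; peak minus minimum fluorescence over baseline after thallium addition; 0% = vehicle negative control and -100% = blank without thallium stimulus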
# Target sequence (P51787 whole entry, looked up): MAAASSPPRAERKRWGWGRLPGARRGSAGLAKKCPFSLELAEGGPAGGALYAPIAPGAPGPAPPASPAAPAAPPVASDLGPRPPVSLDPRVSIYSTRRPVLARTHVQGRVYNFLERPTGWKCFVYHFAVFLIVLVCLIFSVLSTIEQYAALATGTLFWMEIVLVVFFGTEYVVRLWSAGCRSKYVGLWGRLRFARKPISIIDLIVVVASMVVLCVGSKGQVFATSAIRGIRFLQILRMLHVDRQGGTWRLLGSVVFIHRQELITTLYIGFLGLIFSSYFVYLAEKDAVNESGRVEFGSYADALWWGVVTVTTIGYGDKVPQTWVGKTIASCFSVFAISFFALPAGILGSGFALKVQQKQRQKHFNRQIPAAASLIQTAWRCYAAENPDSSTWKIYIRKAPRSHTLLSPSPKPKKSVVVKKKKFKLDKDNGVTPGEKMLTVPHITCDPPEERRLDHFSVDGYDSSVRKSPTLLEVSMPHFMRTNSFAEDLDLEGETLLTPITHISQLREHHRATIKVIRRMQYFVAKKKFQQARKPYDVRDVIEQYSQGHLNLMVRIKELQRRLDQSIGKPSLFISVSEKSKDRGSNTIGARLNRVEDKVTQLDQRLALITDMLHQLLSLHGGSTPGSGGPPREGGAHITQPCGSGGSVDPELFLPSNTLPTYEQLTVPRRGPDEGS
# CHO parental ctr: thallium flux change in parental CHO cells, counter-screen for KCNQ2 inhibitor project; shares compounds with KCNQ2 inh; hits give low values; activity change, % at 10 µM; 14% of 1,000 active; AID 493029, 2011;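 note: 0% = vehicle negative controls with stimulus buffer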
# KCNQ2 patch conf: rat KCNQ2 channel inhibitors, confirmation, cell-based, automated patch clamp, single concentration; calls only at 10 µM; 49% of 550 active; KCNQ2-expressing cells, automated patch clamp current; shares compounds with KCNQ2 inh
# The depositor's hits bear a star; i = inactive; · = no result given; + = active, no number. Hits are enriched below; roughly 1.6% of the tested compounds scored in any of these assays. Unless noted, the rule behind the calls is not given here.
SMILES,KCNQ2 inh,KCNQ2 enhance,KCNQ2 block conf,KCNQ1 spec,CHO parental ctr,others
COc1cc(-c2cc(C(=O)Nc3ccccc3N3CCOCC3)c3ccccc3n2)cc(OC)c1OC,-7.79*,-7.79,-31.0%*,i,i,KCNQ2 patch conf=+
Cc1ccc(NC(=O)CSc2nc3c(c(=O)[nH]2)CCC3)c(C)c1,i,0.29,·,·,·,
O=C1CCCc2oc3c(c21)CCCC3,i,1.41,·,·,·,
CC(C)[C@H](NC(=O)N1CCn2c1nc1ccccc12)C(=O)NCc1ccc(F)cc1,i,·,·,·,·,
Cc1cc(C)nc(SCC(=O)Nc2nc(-c3ccccc3)c(-c3ccccc3)o2)n1,i,0.07,·,·,·,
Cc1ccc(CNCC(O)(c2ccccc2)c2ccc(F)cc2)cc1 (configuration not stated),i,·,·,·,·,
CCN1CCN(c2cc(N3CCc4ccccc4C3)c(F)cc2[N+](=O)[O-])CC1,-6.94*,-6.94,-29.0%*,i,i,
C=CCn1c(=O)c(C(=O)NCCc2ccccc2)c(O)c2ccccc21,-6.86*,-6.86,i,i,i,
Cc1ccc(SCC(=O)NC(=O)Nc2ccc3c(c2)OCCO3)cc1C,i,0.9,·,·,·,
O=C(Nc1cccc(C(F)(F)F)c1)c1ccc2nc(-c3ccco3)c(-c3ccco3)nc2c1,-8.5*,-8.5,-30.0%*,i,i,KCNQ2 patch conf=+
CCN(CC)S(=O)(=O)c1cccc(NC(=O)COC(=O)/C=C/c2cccs2)c1,i,·,·,·,·,
COc1ccc(CNC(c2ccccc2)c2ccc(Cl)cc2)cc1 (configuration not stated),-8.85*,-8.85,i,i,i,
O=C(NC1CCSc2ccccc21)c1cccc(Cl)c1 (configuration not stated),i,·,·,·,·,
COCCN(C(=O)CSc1nc(-c2ccccc2)cn1N)c1c(N)n(Cc2ccccc2)c(=O)[nH]c1=O,i,·,·,·,·,
O=C(CNC(=O)N1CC(=O)Nc2ccccc21)NCc1ccc(Cl)cc1,i,1.31,·,·,·,
COc1cccc(OCC(O)CN2CCN(c3ccccn3)CC2)c1 (configuration not stated),i,0.33,·,·,·,
COc1ccc(-c2noc(N3CCCC(C(=O)Nc4ccc(C(C)=O)cc4)C3)n2)cc1 (configuration not stated),i,·,·,·,·,
COc1cc(C(=O)Nc2ccc3c(c2)CCCN3C(=O)c2ccco2)c([N+](=O)[O-])cc1OC,i,2.12,·,·,·,
Cc1ccc2c(CN(C)Cc3ccc(Cl)cc3Cl)cc(=O)oc2c1,i,·,·,·,·,
Cc1ccc(C(=O)c2oc3ccc(Cl)cc3c2NC(=O)CN2CCN(C)CC2)cc1,i,·,·,·,·,
CCOC(=O)c1cnn(-c2ccc([N+](=O)[O-])cc2)c1N,i,0.38,·,·,·,
Cc1ccccc1NC(=O)c1ccccc1N(C)S(=O)(=O)c1ccccc1,-7.63*,-7.63,-20.5%*,i,i,KCNQ2 patch conf=+
O=C(NCCCN1CCN(c2ccc(F)cc2)CC1)NC12CC3CC(CC(C3)C1)C2,-8.16*,-8.16,i,i,i,
COC(=O)c1cn(NC(=O)c2cccc(N(C)C)c2)c(=O)c2ccccc12,-7.83*,-7.83,-45.0%*,-35.5%*,-30.0%*,KCNQ2 patch conf=+
C=C(C)CCOC(=O)C(CC(=O)O)NCc1ccco1 (configuration not stated),i,·,·,·,·,
SMILES,KCNQ2 inh,KCNQ2 enhance,KCNQ2 block conf,KCNQ1 spec,CHO parental ctr,others
N#Cc1nc(COc2ccccc2)oc1N1CCC(Cc2ccccc2)CC1,-11.1*,-11.1,-29.5%*,i,i,KCNQ2 patch conf=i
COc1ccc(C2(C(=O)Nc3ccc(C)cc3)CCOCC2)cc1,i,·,·,·,·,
O=C(OCC(=O)N(C1CCCCC1)C1CCCCC1)c1ccc(O)cc1,i,0.71,·,·,·,
COc1cc(OC)cc(C(=O)Nc2nc(CC(=O)NCc3ccc(F)cc3)cs2)c1,i,·,·,·,·,
c1ccc(-c2n[nH]c(-c3ccccc3)c2-c2nc3ccccc3[nH]2)cc1,-9.16*,-9.16,-36.0%*,i,i,KCNQ2 patch conf=+
CCOC(=O)c1c(NC(=O)CCc2ccc(CC)o2)sc(C)c1C,-8.2*,-8.2,i,i,i,
COC(=O)N1C/C=C\C(c2ccc(OC)cc2)N(Cc2ccc(F)cc2)C(=O)C1 (configuration not stated),i,1.29,·,·,·,
Cc1cccc2c(C(=O)Nc3ccc(Br)cc3)cc(-c3ccccn3)nc12,i,0.05,·,·,·,
Cc1ccc(/C=C/C(=O)Nc2ccc(S(=O)(=O)Nc3onc(C)c3C)cc2)cc1,i,·,·,·,·,
CCNC(=S)/N=C(/Nc1ccc(OC)cc1)Nc1nc(C)cc(C)n1,i,·,·,·,·,
COc1ccc2cc(C(c3nnnn3CCc3ccccc3)N3CCCC(C)C3)c(=O)[nH]c2c1 (configuration not stated),-8.58*,-8.58,-35.0%*,i,i,KCNQ2 patch conf=+
O=C(NC(=S)Nc1ccccc1)c1cccs1,i,4.27,·,·,·,
COc1ccccc1C(c1nnnn1Cc1ccccc1)N1CCN(c2nc3ccccc3s2)CC1 (configuration not stated),-8.82*,-8.82,-31.0%*,i,i,KCNQ2 patch conf=+
O=C(O)/C=C/c1ccc(OCc2cccc(F)c2)cc1,i,1.61,·,·,·,
CN(/N=C\c1ccc(O)c(O)c1)c1nc(-c2ccccc2)cc(-c2ccccc2)n1,i,1.98,·,·,·,
CCOC(=O)COc1ccccc1C1Nc2ccccc2C(=O)N1c1cccc(Cl)c1 (configuration not stated),i,·,·,·,·,
O=C(N/N=C/c1ccccc1OCC(=O)N1CCCC1)C(=O)Nc1ccccc1F,i,1.21,·,·,·,
CC(C)OC(=O)CSc1nc(Cc2cccs2)nc2ccccc12,i,0.19,·,·,·,
NS(=O)(=O)c1ccc(CCNC(c2ccccc2)c2ccccc2)cc1,i,0.51,·,·,·,
Cc1cccc(/C(N)=N/OC(=O)N2c3ccccc3Sc3ccccc32)c1,-6.77*,-6.77,i,i,i,
C=C1CCN([C@@H](C)C(=O)NCc2ccc(Cl)cc2)S(=O)(=O)c2ccccc21,i,0.5,·,·,·,
NC(=O)c1ccccc1N,i,·,·,·,·,
CCOc1ccccc1NC(=O)C(NCCN(C)C)c1ccccc1 (configuration not stated),i,1.84,·,·,·,
Cc1nc(C)c(C(=O)O)s1,i,·,·,·,·,
CCN(CCNC(=O)C1CCN(Cc2nc(-c3cccc(Cl)c3)oc2C)CC1)c1ccccc1,-12.4*,-12.4,-26.5%*,i,i,KCNQ2 patch conf=i
Cc1ccc(S(=O)(=O)NCCC(=O)Nc2nccs2)cc1,i,·,·,·,·,
O=C(CCNc1ccccc1)c1cccc([N+](=O)[O-])c1,-7.93*,-7.93,i,i,i,
CCOc1cc(S(=O)(=O)n2cc(-c3ccc(F)cc3)c(N)n2)cc(OCC)c1OCC,i,·,·,·,·,
COc1cc2c(cc1NC(=O)C(c1ccccc1)c1ccccc1)CCCC2,-7.06*,-7.06,-33.5%*,i,i,KCNQ2 patch conf=+
COc1ccccc1NC(=O)C(=O)NCC(c1ccco1)N1CCc2ccccc21 (configuration not stated),-7.15*,-7.15,i,i,i,
